Structures are written as SMILES. Screen size: about 190,000 compounds; about 220 (0.12%) were called active. Roughly 2% stayed inconclusive and do not appear here.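 How the source made its calls: active means GTP binding at least 20 percentage points away from the 100% baseline, in either direction, so actives lie on both sides; inconclusive means Compound likely fluorescent itself, or too few beads counted; inactive means the rest.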 Only a selection was taken, and actives are over-represented in it overall.

The target in the experiment is Ras-related C3 botulinum toxin substrate 1 (Homo sapiens) (UniProt P63000). Kind of experiment: GTP binding modulators of activated mutant Rac1, primary screen, biochemical, bead-based flow cytometry, multiplex, fluorescent GTP (AID 764). Conditions: GST-Rac1 activated beads, at 10 µM, actives lie on both sides, 100% means binding = to untreated wells.
`Cc1noc(C)c1/C=N/Nc1ccc2ccccc2n1`: the percent activity (GTP binding) was 97% (inactive).

`CN1CCN(c2ccc(NC(=O)c3ccc4c(c3)OCCO4)cc2Cl)CC1`: the percent activity (GTP binding) is 98% (inactive).

Turning to `O=C(CCNC(=O)Cn1ccc2ccccc2c1=O)NCCC1=CCCCC1`, the percent activity (GTP binding) was 101% (inactive).

`Cc1ccc(C)c(NC(=O)CCC(=O)N/N=C2/CC(=O)CC(C)(C)C2)c1`: the percent activity (GTP binding) was 96% (inactive).

`Cn1cccc1/C=C1\SC(=O)N(CC(=O)Nc2ccc(F)cc2)C1=O`: the percent activity (GTP binding) was 95% (inactive).

For `CC(=O)NC1(c2ccc(F)cc2)CCN(C(=O)c2c(F)cccc2F)CC1`, the percent activity (GTP binding) is 92% (inactive).

For `CCOC(=O)C1CCN(S(=O)(=O)c2cc(F)ccc2OC)CC1`, the percent activity (GTP binding) was 96% (inactive).

`Cn1c(N)c(C(=O)COC(=O)c2cnc(Cl)c(Cl)c2)c(=O)n(C)c1=O`: the percent activity (GTP binding) is 93% (inactive).

`Cc1cc(C)nc(Nc2ncn[nH]2)n1`: the percent activity (GTP binding) is 96% (inactive).

Consider `C=CCN(CC=C)S(=O)(=O)c1ccc(C(=O)Nc2nc3c(s2)CCc2ccccc2-3)cc1`, for which the percent activity (GTP binding) is 54% (active).

For `O=C(COC(=O)c1ccc(F)cc1)Nc1nc2ccc([N+](=O)[O-])cc2s1`, the percent activity (GTP binding) is 93% (inactive).

In the case of `O=C(O)/C=C/c1cn(-c2ccccc2)nc1-c1cccs1`, the percent activity (GTP binding) is 89% (inactive).

Regarding `CC(C)(C)CN1CCNC(=O)C1CC(=O)NC1Cc2ccccc2C1` (centres undefined), the percent activity (GTP binding) is 91% (inactive).

For the compound `O=Cc1ccc(OCc2cn3ccccc3n2)cc1`, the percent activity (GTP binding) is 97% (inactive).

Take `COc1ccc(/C=C/C(=O)c2ccc(OC)cc2O)cc1`: the percent activity (GTP binding) is 96% (inactive).

Take `CC(NC(=O)COC(=O)c1ccc(Cl)cc1O)c1ccc(F)cc1` (centres undefined): the percent activity (GTP binding) is 99% (inactive).

For the compound `CCCCN(C(=O)c1ccc(OC(F)(F)F)cc1)c1c(N)n(CCC)c(=O)[nH]c1=O`, the percent activity (GTP binding) was 96% (inactive).

Regarding `Cc1ccnc(NC(=O)CCC(=O)N(CC(=O)NCCc2ccccc2)Cc2cccs2)c1`, the percent activity (GTP binding) is 97% (inactive).

On to `CCN(CC)P(=O)(Nc1ccc(SC(F)F)cc1)c1ccc(N(C)C)cc1NC(=O)c1ccco1` (centres undefined), for which the percent activity (GTP binding) was 92% (inactive).

For `CCOc1cc(NS(=O)(=O)c2ccc(OC)cc2)c(OCC)cc1NC(C)=O`, the percent activity (GTP binding) is 97% (inactive).

Take `C/C=C/c1ccc(OCC(O)CN2CCCCCCC2)c(OC)c1` (centres undefined): the percent activity (GTP binding) is 96% (inactive).

Regarding `COCCN(CCOC)S(=O)(=O)c1ccc(C(=O)Nc2nc3c(s2)CCc2ccccc2-3)cc1`, the percent activity (GTP binding) was 100% (inactive).

For `CCOC(=O)C1=NOC(Cn2cc(C(C)=O)c(=O)[nH]c2=O)C1` (centres undefined), the percent activity (GTP binding) was 92% (inactive).

For `Cc1cnc(C(=O)OCC(=O)N2CCc3ccccc32)cn1`, the percent activity (GTP binding) is 96% (inactive).

Consider `O=C(O)/C=C/c1cn(Cc2ccccc2)nc1-c1cccs1`, for which the percent activity (GTP binding) is 130% [activator] (active).

Regarding `O=C(O)CCN(Cc1ccccc1)S(=O)(=O)c1c(Cl)cccc1Cl`, the percent activity (GTP binding) is 95% (inactive).

Take `CCNC(=O)c1ccc(OCC(=O)Nc2ccc(F)cc2)c(OC)c1`: the percent activity (GTP binding) is 94% (inactive).

For the compound `Cc1nnc(CN(C)Cc2cn[nH]c2-c2ccc(-c3ccccc3)cc2)o1`, the percent activity (GTP binding) is 97% (inactive).

For `COc1ccc(/C=C/C(=O)c2cc(Br)ccc(=O)c2O)cc1`, the percent activity (GTP binding) is 78% (active).

With `CSc1nsc(SC)c1NC(=O)OC1CCCCC1`, the percent activity (GTP binding) was 33% (active).

Regarding `COCCCNC(NC(=O)c1ccc(OC)cc1)C(Cl)(Cl)Cl` (centres undefined), the percent activity (GTP binding) was 95% (inactive).

As to `CN1C=CC=C/C1=C1\SC(=S)N(Cc2ccccc2)C1=O`, the percent activity (GTP binding) was 97% (inactive).

`COc1cccc(CNn2cn[nH]c2=S)c1OCc1ccccc1`: the percent activity (GTP binding) was 95% (inactive).

In the case of `CC(C)(C)C(=O)CSc1nc2ccccc2o1`, the percent activity (GTP binding) is 96% (inactive).

Regarding `O=C(Cc1ccc(Cl)cc1)NCc1nc(-c2ccccc2)no1`, the percent activity (GTP binding) is 91% (inactive).

Regarding `CCOc1ccc(CN2CCN(Cc3ccc(C)o3)CC2CCO)cc1` (centres undefined), the percent activity (GTP binding) is 96% (inactive).

On to `Cn1c(CCC(=O)OCC(=O)NCc2ccccc2Cl)nc(=O)c2ccccc21`, for which the percent activity (GTP binding) is 95% (inactive).

For the compound `Cn1cc(CN2CCCCC2c2ccccn2)c(-c2ccc3c(c2)OCCO3)n1` (centres undefined), the percent activity (GTP binding) is 97% (inactive).

For the compound `O=C1N/C(=C/c2cccs2)C(=O)N1Cc1ccc(F)cc1`, the percent activity (GTP binding) was 97% (inactive).

Take `O=C(NC(=S)Nc1ccc(S(=O)(=O)Nc2ncccn2)cc1)c1cccc(Br)c1`: the percent activity (GTP binding) was 92% (inactive).

For the compound `OCCC1CN(Cc2cccc(OC3CCCC3)c2)CCN1Cc1ccsc1` (centres undefined), the percent activity (GTP binding) was 95% (inactive).

In the case of `COC(=O)C1=C(C)N(C)C(=O)NC1c1ccc([N+](=O)[O-])o1` (centres undefined), the percent activity (GTP binding) is 93% (inactive).

As for `COc1ccc(-c2nc(N)sc2C2(O)C(=O)Nc3c(Br)cc(F)cc32)cc1OC` (centres undefined), the percent activity (GTP binding) is 95% (inactive).

Take `CCc1cc2c(=O)c(-c3nc4ccccc4n3C)c(CCCC(=O)O)oc2cc1OC(=O)C(C)(C)C`: the percent activity (GTP binding) is 94% (inactive).

As to `COc1ccc(OC)c(CNC(=O)c2cc(=O)[nH]c3ccc(S(=O)(=O)N4CCCC4)cc23)c1`, the percent activity (GTP binding) was 95% (inactive).

Turning to `COC(=O)C(NS(=O)(=O)c1ccc(F)cc1)c1ccccc1` (centres undefined), the percent activity (GTP binding) was 96% (inactive).

Consider `CCOC(=O)CNc1nc(Cl)nc(Nc2ccccc2)n1`, for which the percent activity (GTP binding) was 96% (inactive).

As to `Cc1ccc(CN(Cc2cccnc2)C(=S)Nc2cc(Cl)ccc2C)cc1`, the percent activity (GTP binding) was 95% (inactive).

Take `COc1ccc(N2CCN(C(C)=C3C(=O)c4ccccc4C3=O)CC2)cc1`: the percent activity (GTP binding) is 92% (inactive).

As to `CCOc1ccc(Br)cc1S(=O)(=O)N1CCC(C(=O)O)CC1`, the percent activity (GTP binding) was 94% (inactive).

For `CC(=O)c1c(-c2ccccc2)c2ccccc2[nH]c1=O`, the percent activity (GTP binding) was 96% (inactive).

Consider `CCc1ccc(-n2c(SCc3cc(=O)n4cc(Br)ccc4n3)nc3[nH]ncc3c2=O)cc1`, for which the percent activity (GTP binding) is 94% (inactive).

Turning to `CCn1c(SCC(=O)Nc2nccs2)nnc1-c1ccco1`, the percent activity (GTP binding) is 95% (inactive).

As to `Cc1cccc(C)c1NC(=O)C1CCCN1C(=O)OC(C)(C)C` (centres undefined), the percent activity (GTP binding) is 97% (inactive).

The values are drawn from PubChem BioAssay AID764 (NMMLSC, 2007).
